This test deals with Clostridium sporogenes DSM 1664. Nature of the test: growth (OD595) fold change vs plate DMSO controls (fold change (ratio)); higher = more growth. Conditions: incubation time: 27 h, anaerobic, 37 °C. The method in brief: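 The 96-well mGAM cultures had been kept anaerobic for 27 h at 37 °C before being shaken and read at 595 nm. Blank subtraction, compound background correction with 20 µM compound solutions in water, and a calibration factor of 5 turned the readings into OD. Growth is given as the fold change versus the median of plate DMSO controls. Fold changes above 1.5 were set to NA, and the values are means of 2 biological replicates.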
`CC(=O)OCC(CCn1cnc2cnc(N)nc21)COC(C)=O` [Famciclovir] (20 µM): the growth was found to be 0.805.
In the case of `COC(c1ccccc1)(c1ccccc1)[C@H](Oc1nc(C)cc(C)n1)C(=O)O` [Ambrisentan] (20 µM), the growth turned out to be 0.967.
The result for `C[C@H](CCC(=O)O)[C@H]1CC[C@H]2[C@@H]3[C@@H](O)C[C@@H]4C[C@H](O)CC[C@]4(C)[C@H]3CC[C@]12C` [Urosiol] (20 µM) reads 0.969; that for `C=C(CC)C(=O)c1ccc(OCC(=O)O)c(Cl)c1Cl` [Ethacrynic acid] (20 µM), 1.11.
`C[C@]12CC[C@@H]3c4ccc(O)cc4CC[C@H]3[C@@H]1C[C@@H](O)[C@@H]2O` [Estriol] (20 µM): the growth turned out to be 1.12.
Regarding `Cc1cc2cc3c(C)cc(=O)oc3c(C)c2o1` [Trioxsalen] (20 µM), the growth turned out to be 1.03.
`O=C(Nc1cccc2c(=O)cc(-c3nnn[nH]3)oc12)c1ccc(OCCCCc2ccccc2)cc1` [Pranlukast] (20 µM): the growth was 1.1.
The result for `C[N+]1(C)CCC(OC(=O)C(O)(c2ccccc2)C2CCCC2)C1` (stereo not given) [Glycopyrrolate bromide] (20 µM) reads 0.836; that for `CC(C)(O)c1ccccc1CC[C@@H](SCC1(CC(=O)O)CC1)c1cccc(/C=C/c2ccc3ccc(Cl)cc3n2)c1` [Montelukast] (20 µM), 0.909.
`C[C@@H]1C[C@H]2[C@@H]3C[C@H](F)C4=CC(=O)C=C[C@]4(C)[C@@]3(Cl)[C@@H](O)C[C@]2(C)[C@H]1C(=O)COC(=O)C(C)(C)C` [Clocortolone pivalate] (20 µM): the growth came to 1.06.

(Values after the supplement of paper PMC12494721.)
